Reference: PubChem BioAssay (NCI)
This is part of a sample that, as a whole, favours compounds with a hit. Of some 79,000 tested, about 15% had one in any assay. Rule as the data show it: active = growth inhibition above about 70%; inactive = the rest.

What was measured:
[1] = NCI Yeast Anticancer Drug Screen. Data for the rad50 strain (AID 155);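 also: 0% = growth of vehicle-only cultures of the same strain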; conditions: S. cerevisiae rad50 strain growth inhibition; at 50.0 µM; stronger effect = higher value
Summary of the method: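 Compounds were tested on a yeast strain with an engineered DNA damage repair alteration; the reported value is growth inhibition normalised to vehicle treatment.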

[2] = NCI Yeast Anticancer Drug Screen. Data for the mec2-1 strain (AID 157); conditions: S. cerevisiae mec2-1 strain, at 50.0 µM, stronger effect = higher value
Summary of the method: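 Mutant yeast (mec2-1) grown with compound; growth inhibition relative to vehicle control reported.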

[3] = NCI Yeast Anticancer Drug Screen. Data for the sgs1 mgt1 strain (AID 161);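 also: 0% = growth of cultures given vehicle only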; conditions: S. cerevisiae sgs1 mgt1 strain, at 50.0 µM, stronger effect = higher value
Summary of the method: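 Compounds are added to genetically altered yeast, and growth is compared with cultures given vehicle alone to give percent inhibition.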

[4] = NCI Yeast Anticancer Drug Screen. Data for the cln2 rad14 strain (AID 165);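 also: 0% = growth equal to vehicle treated cultures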; conditions: S. cerevisiae cln2 rad14 strain, at 50.0 µM, stronger effect = higher value
Summary of the method: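 Readout is yeast growth inhibition versus vehicle-treated controls, using a strain with cln2 and rad14 alterations exposed to compound.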

[5] = NCI Yeast Anticancer Drug Screen. Data for the bub3 strain (AID 167); conditions: S. cerevisiae bub3 mutant strain, at 50.0 µM, stronger effect = higher value
Summary of the method: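 Growth of a checkpoint-deficient yeast mutant is measured after compound exposure. Values represent inhibition relative to vehicle.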

[6] = NCI Yeast Anticancer Drug Screen. Data for the mlh1 rad18 strain (AID 175); conditions: S. cerevisiae mlh1 rad18 strain growth inhibition; at 50.0 µM; stronger effect = higher value
Summary of the method: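 Genetically defined yeast (DNA repair-deficient) exposed to compounds; growth inhibition determined relative to vehicle.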

Measured: growth inhibition

Cc1ccc(OC/C=C/c2ccc(C#N)cc2)cc1
inactive: [1] 2.55% | [2] 0.05% | [3] -4.15% | [4] -17.6% | [5] 1.8% | [6] -3%

BrC=C1c2ccccc2-c2ccccc21
inactive: [1] 5.45% | [2] -7.35% | [3] 3.9% | [4] 22.6% | [5] 2.35% | [6] 4.55%

C/C=C\C(=O)OCC(C)COC(=O)/C=C/C (configuration not stated)
inactive: [1] 21.7% | [2] 15.9% | [3] 4.9% | [4] 9.4% | [5] 2.65% | [6] 6.65%

CC12CCC3c4ccc(Cc5ccc([N+](=O)[O-])cc5)cc4CCC3C1CCC2=O (configuration not stated)
inactive: [1] 32.6% | [2] 9.2% | [3] 10.8% | [4] 19.7% | [5] 1.05% | [6] 25.6%

O=c1[nH]c(Sc2ccccc2)nc2ccccc12
inactive: [1] 15.7% | [2] 9.45% | [3] 13.1% | [4] -58.1% | [5] 18.2% | [6] 7.25%

CCOc1ccc2ccc3ccccc3c2c1NC(C)=O
inactive: [1] 10.4% | [2] 2.3% | [3] 12.2% | [4] 32% | [5] 3.6% | [6] 6.25%

Nc1cnccn1
inactive: [1] 1.55% | [2] 4.1% | [3] 0.75% | [4] -4.3% | [5] 9.3% | [6] -10.6%

CC(C)C(C(=O)O)N(CC1(O)OCC(O)C(O)C1O)N=O (configuration not stated)
inactive: [1] -0.2% | [2] -18.4% | [3] -2.85% | [4] 0.1% | [5] -11.1% | [6] -12.9%

COc1ccc(CC(=O)NC(N)=O)cc1
inactive: [1] -6.35% | [2] 2.7% | [3] -12.3% | [4] -9.4% | [5] -6.1% | [6] 5.15%

O=C1C(=Cc2ccccc2)C(=O)c2ccccc21
inactive: [1] 2.55% | [2] 25.6% | [3] 8.65% | [4] -17.6% | [5] 24.7% | [6] 9.3%

CC(C)(C)[N+](=O)[O-]
inactive: [1] -17.2% | [2] -27.1% | [3] -10.7% | [4] 4.95% | [5] 1.4% | [6] 17.1%

CC1CCCCN1C(CC(=O)c1ccccc1)C(=O)c1ccccc1 (configuration not stated)
inactive: [1] 21.4% | [2] 24.1% | [3] 8.55% | [4] 17.1% | [5] 18.4% | [6] 38.7%

COc1cc(C(=O)Nc2cccc3ccccc23)c(Br)c(OC)c1OC
inactive: [1] 19.3% | [2] 17.3% | [3] 39.5% | [4] 26.9% | [5] 53.5% | [6] 32.7%

O=C(NNC(=O)c1cccc(F)c1)c1ccccc1
inactive: [1] -25.8% | [2] -4.25% | [3] -22.9% | [4] -6.05% | [5] -12.8% | [6] 5.2%

Cc1ccc(NC(=O)C(=O)C(C2C(C)CC(=O)C2CC(=O)O)[N+](=O)[O-])cc1 (configuration not stated)
inactive: [1] 23.6% | [2] 11.7% | [3] 12.2% | [4] 17.7% | [5] 13.7% | [6] 30.6%

FC(F)(F)c1nn2c(c(-c3ccccc3)c(-c3ccccc3)c3ccccc32)c1C(F)(F)F
inactive: [1] 32.9% | [2] 11.2% | [3] 28.9% | [4] 25.6% | [5] -4.4% | [6] 31.8%

CCC(CC)C(=O)OCCOCCOCCOC(=O)C(CC)CC
inactive: [1] -9.3% | [2] -16.8% | [3] -2.15% | [4] 6.8% | [5] -3.35% | [6] 1%

COc1cc2c3c4c1OCc1c5c(cc(c1-4)CC3[N+](C)(C)CC2)OCO5 (configuration not stated)
inactive: [1] 4.35% | [2] 6.3% | [3] 8.7% | [4] 21.1% | [5] 11.1% | [6] -52.1%

Cc1ccc2c(c1)[nH]c(=S)n2/C=C(\c1ccccc1)S(=O)Cc1ccccc1 (configuration not stated)
inactive: [1] -23.7% | [2] -25.6% | [3] -19.9% | [4] 0.3% | [5] -28.1% | [6] -26.2%

C/C(=C/c1c(C)c([N+](=O)[O-])c(C)c(C)c1[N+](=O)[O-])C(=O)O
inactive: [1] -3.3% | [2] 38.8% | [3] 14.7% | [4] 11.4% | [5] 30.9% | [6] 37%

CC1(C)OCC2OC=CC(=O)C2O1 (configuration not stated)
inactive: [1] -8.65% | [2] -2.65% | [3] -0.4% | [4] 5.15% | [5] -14.1% | [6] -68.5%

O=C(OCCCl)OCCCl
inactive: [1] 41.5% | [2] 18.9% | [3] 22.4% | [4] -21.9% | [5] -5.3% | [6] 25%

COc1cc(C=Nc2ccc(N3CCOCC3)cc2)ccc1O
inactive: [1] -1.1% | [2] -3.45% | [3] -8.45% | [4] -18.6% | [5] 12.6% | [6] -1.25%

CC(C)=CCC(C)C
inactive: [1] -12.1% | [2] 3.85% | [3] 6.85% | [4] 7.9% | [5] -12.6% | [6] -3.85%

Cc1ccccc1N=Cc1ccccc1O.[Co]
inactive: [1] 12.2% | [2] 11.2% | [3] 27.4% | [4] -17.4% | [5] 0.3% | [6] 32%

CC(=O)OCC(=O)[C@@]1(O)CC[C@H]2[C@@H]3CCC4=CC(=O)CC[C@]4(C)[C@H]3[C@@H](O)C[C@@]21C
inactive: [1] -20.6% | [2] -17.4% | [3] -3.2% | [4] -20.3% | [5] -23.1% | [6] -38.5%

NC[C@H]1Nc2ccccc2[C@@H](O)C1O (some centres not stated)
inactive: [1] 14.6% | [2] 6.95% | [3] 0.4% | [4] 8.9% | [5] 12.6% | [6] -12.1%

COc1ccc(CNc2ccccc2)cc1
inactive: [1] -2% | [2] 11.8% | [3] 3.65% | [4] 10.6% | [5] -4.05% | [6] -9.4%

O=C(Oc1ccc(C(=O)c2ccccc2)cc1)C(Cl)=C(Cl)Cl
inactive: [1] -6.95% | [2] -1.75% | [3] 7.7% | [4] -55.8% | [5] 7.35% | [6] -4%

O=[N+]([O-])c1ccc(I)c(I)c1
inactive: [1] -20.8% | [2] -3.8% | [3] 0.1% | [4] -43.2% | [5] -0.45% | [6] 7.85%

C1=C2/CC[C@H](Sc3ccccc3)[C@H]2C2(CCCCC/1)OCCO2
inactive: [1] 13.8% | [2] -19% | [3] -6.45% | [4] -1.05% | [5] 13.2% | [6] -4.05%

CC1=CC(C)(C)N=C2SC(c3ccc(N)cc3)=NN12
inactive: [1] 25% | [2] 1.7% | [3] 3.55% | [4] 5.9% | [5] 18.5% | [6] 28.4%

O=C1c2c(ccc3c2CCCC3)CC12Cc1ccc3c(c1C2=O)CCCC3
inactive: [1] 20.1% | [2] 13.8% | [3] -0.85% | [4] 23.9% | [5] 7% | [6] 12.1%

[C-]#[N+]N=P(c1ccccc1)(c1ccccc1)c1ccccc1
inactive: [1] -18% | [2] -20.8% | [3] -27.9% | [4] 3.2% | [5] -8.65% | [6] 5.65%

Nc1nc(N)c(-c2ccccc2)c(C(=O)Nc2ccc(Cl)c(Cl)c2)n1
inactive: [1] -27.9% | [2] -34.4% | [3] 4.1% | [4] 5.6% | [5] -23.1% | [6] -16.4%

O=C1C2=C(Nc3cc([N+](=O)[O-])ccc3N2)OC1c1ccc2c(c1)OCO2 (configuration not stated)
inactive: [1] -10.4% | [2] -16.9% | [3] -15.1% | [4] 5.75% | [5] -28.2% | [6] -5.45%

CC(=O)OC1OC(c2ccoc2)C[C@@]12C1CCC3O[C@]3(C)[C@]1(C)C[C@H](OC(C)=O)[C@H]2C (some centres not stated)
inactive: [1] -0.5% | [2] -14.5% | [3] -41.5% | [4] -13.6% | [5] -32.1% | [6] -13.2%

CC(C)S(=O)(=O)/C=C(\I)c1ccccc1
inactive: [1] 3.7% | [2] 8.7% | [3] -11.2% | [4] 6.9% | [5] 33.2% | [6] -11.4%

OC1CC2C=CC1CC2 (configuration not stated)
inactive: [1] 14.9% | [2] 10.3% | [3] 2.4% | [4] 13.2% | [5] 25.1% | [6] 14.4%

COc1ccc(C(=O)/C=C/c2ccc(OCCSCCCCCCCCCCSCCOc3ccc(/C=C/C(=O)c4ccc(OC)cc4)cc3)cc2)cc1
inactive: [1] -35% | [2] -30.1% | [3] -16.6% | [4] 3.75% | [5] -20.2% | [6] -40.3%

Oc1ccc(N=Cc2ccc3ccccc3n2)cc1
inactive: [1] 36% | [2] 1.55% | [3] 19.1% | [4] 10.3% | [5] -19.8% | [6] 4.2%

O=C(NCc1cccnc1)C1COc2cc(-c3cc(=O)c4ccccc4o3)ccc2O1 (configuration not stated)
inactive: [1] -9.55% | [2] -18.9% | [3] -23.9% | [4] -5.25% | [5] -6.95% | [6] -49%
